PubChem BioAssay AID488847 (NMMLSC, 2010)
About 1,900 (0.58%) of roughly 330,000 compounds were called active. This excerpt belongs to a sample that is enriched for actives. Unmarked numbers belong to inactive results.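 Rule for the calls: active = inhibition of aptamer binding above 40%, roughly 3 SD of noise, on plates passing a quality check; inactive = the rest.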

Molecular target: Beta-adrenergic receptor kinase 1 (Homo sapiens) (UniProt P25098)
Experiment: compounds blocking aptamer binding on GRK2 – biochemical, human GRK2, bead flow cytometry, HTS, primary screen (AID 488847);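 note: median bead fluorescence of bound FAM aptamer so fluorescent compounds give negative values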
Conditions: FAM-aptamer displacement from GRK2, at 10 µM, stronger effect = higher value

Beta-adrenergic receptor kinase 1 (Homo sapiens), sequence (P25098 whole entry, looked up): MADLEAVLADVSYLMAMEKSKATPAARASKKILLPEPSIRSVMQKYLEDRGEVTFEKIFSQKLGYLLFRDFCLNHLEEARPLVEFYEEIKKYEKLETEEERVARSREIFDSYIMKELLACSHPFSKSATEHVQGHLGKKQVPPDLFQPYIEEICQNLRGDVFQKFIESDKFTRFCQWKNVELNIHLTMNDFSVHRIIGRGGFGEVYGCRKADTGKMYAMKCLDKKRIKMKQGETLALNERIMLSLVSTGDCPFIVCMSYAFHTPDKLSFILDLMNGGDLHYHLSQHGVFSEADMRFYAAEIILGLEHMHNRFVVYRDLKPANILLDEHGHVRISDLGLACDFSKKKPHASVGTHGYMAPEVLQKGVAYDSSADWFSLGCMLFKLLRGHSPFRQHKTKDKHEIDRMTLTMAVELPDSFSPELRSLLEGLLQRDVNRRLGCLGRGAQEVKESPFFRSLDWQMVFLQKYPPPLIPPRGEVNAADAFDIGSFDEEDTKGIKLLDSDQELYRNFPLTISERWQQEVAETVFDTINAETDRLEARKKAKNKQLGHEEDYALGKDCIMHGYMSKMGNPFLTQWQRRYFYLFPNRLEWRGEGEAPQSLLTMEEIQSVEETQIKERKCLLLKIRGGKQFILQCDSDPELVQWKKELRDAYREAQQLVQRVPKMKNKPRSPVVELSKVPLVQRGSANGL

| SMILES | inhibition of aptamer binding |
| --- | --- |
| COC(=O)c1c(C)[nH]c(C)c1-c1ccc([N+](=O)[O-])cc1 | 0% |
| O=C(CNC(=O)c1ccc(Br)o1)Nc1ccccc1 | 1% |
| CN(CC(=O)Nc1ccc(Cl)c(C(F)(F)F)c1)C(=O)CCC(=O)c1ccccc1 | 1% |
| O=C(OCc1ccccc1F)c1ccc2c(c1)OCCO2 | 0% |
| Cc1ccccc1CN1CCN(CC(=O)NCc2ccccn2)C1=O | 51% (active) |
| CC(=O)Nc1cccc(C(=O)OCC(=O)c2ccc3c(c2)OCO3)c1 | 0% |
| CCOC(=O)c1c(C)[nH]c(C)c1S(=O)(=O)NCCCc1ccco1 | 0% |
| Cc1csc(=O)n1CC(=O)OCC(=O)N(CC(C)C)c1c(N)n(Cc2ccccc2)c(=O)[nH]c1=O | 98% (active) |
| Cc1nc(Nc2ccc3c(c2)OCCO3)c2nnn(Cc3ccccc3Cl)c2n1 | 0% |
| COc1ccc(Nc2cc(Sc3ccc(OC)cc3)ncn2)cc1 | 46% (active) |
| CC(C)(C)OC(=O)N/N=C/c1ccc(C(=O)O)cc1 | 0% |
| COc1cc2c(-c3ccc4c(c3)OCO4)c(-c3ccsc3)oc(=O)c2cc1OC | 0% |
| C[C@H](NS(=O)(=O)c1ccc(Cl)cc1)C(=O)OCC(=O)N1CCOCC1 | 8% |
| O=[N+]([O-])c1cc(Cl)cc(/C=N/NC(=S)Nc2cc(S(=O)(=O)N3CCOCC3)ccc2Cl)c1O | 98% (active) |
| COc1ccc(C(=O)NCCNc2ccc([N+](=O)[O-])cn2)cc1 | 45% (active) |
| C[C@@H](O)c1nc2ccccc2n1N | 0% |
| CCCCn1c(SCC(=O)N2CCOCC2)nc2c1c(=O)n(C)c(=O)n2C | 0% |
| O=C(CSc1nc2ccccc2c(=O)n1Cc1ccc(F)cc1)NCC1CCCO1 (centres undefined) | 0% |
| NC(=O)c1nnsc1-c1ccc(-c2snnc2C(N)=O)cc1 | 1% |
| CCOC(=O)c1cc(-c2nnc(-c3cc(OC)c(OC)c(OC)c3)o2)c(C)nc1C | 1% |
| COCc1ccc(CN2CCC(Oc3ccc(C(=O)NCc4ccccn4)cc3)CC2)o1 | 0% |
| COc1cc(OC)cc(C(=O)OCC(=O)Nc2sccc2C(N)=O)c1 | 0% |
| CC(Oc1ccc(F)cc1)C(=O)N1CCN(c2ncccn2)CC1 (centres undefined) | 6% |
| C1=C(CCNc2ncnc3c2cnn3-c2ccccc2)CCCC1 | 0% |

| SMILES | inhibition of aptamer binding |
| --- | --- |
| CC(=O)N1CCC(C(=O)Nc2nc(-c3ccccc3)ns2)CC1 | 0% |
| CCOC(=O)C1CCCN(Cc2nc(N)nc(Nc3ccc(C)cc3)n2)C1 (centres undefined) | 60% (active) |
| COc1ccccc1N1CCN(CC(=O)Nc2ccnn2C2CCCC2)CC1 | 0% |
| CC(=O)C(C)n1cnc2scc(-c3ccc(C)cc3)c2c1=O (centres undefined) | 1% |
| COc1ccc(CCNC(=O)c2ccc(CS(=O)(=O)c3ccc(Br)cc3)o2)cc1OC | 1% |
| Cc1ncc(CC(=O)n2cc(C(=O)c3cc(Cl)ccc3O)cn2)s1 | 6% |
| C/C(=N\Nc1nc2ccccc2[nH]1)c1cccs1 | 100% (active) |
| CCOC(=O)C1=C(N)N(c2ccc(C)cc2)C2=C(C(=O)CCC2)C1c1cccs1 (centres undefined) | 45% (active) |
| CCNS(=O)(=O)c1ccc(CCC(=O)N2CCN(c3cc(Cl)ccc3C)CC2)cc1 | 0% |
| CC(Sc1cccc[n+]1[O-])C(=O)Nc1cccc(S(=O)(=O)N2CCOCC2)c1 (centres undefined) | 1% |
| CCOc1cccc(OCCCOc2cccc3cccnc23)c1 | 1% |
| Cc1ccc(C(C)NC(=O)Cn2nc(C)c([N+](=O)[O-])c2C)cc1 (centres undefined) | 2% |
| COc1ccc(Cl)cc1NC(=O)CCS(=O)(=O)c1cc2c(cc1C)NC(=O)CO2 | 80% (active) |
| COc1ccc(C2=NN(C(=O)CSc3nc(=O)n4ccc(C)cc4n3)C(c3ccc(C)cc3)C2)cc1 (centres undefined) | 2% |
| COc1ccccc1CNC(=O)c1ccc(CS(=O)(=O)c2ccccc2)o1 | 0% |
| CC(C)CC(=O)Nc1ccc(Cc2ccncc2)cc1 | 0% |
| O=S(=O)(c1ccc(OCC(O)CN2CCN(c3ccccc3Cl)CC2)cc1)N1CCOCC1 (centres undefined) | 0% |
| CC1CCN(CC(=O)Nc2nccs2)CC1 | 1% |
| Cc1ccccc1NC(=O)c1cnn(-c2ccccc2)c1NC(=O)c1ccco1 | 3% |
| CCC(C)(C)N=C(NC#N)Nc1cccnc1 | 0% |
| COc1ccccc1NC(=O)CSc1nc2sc3c(c2c(=O)n1-c1ccccc1)CCN(C)C3 | 56% (active) |
| CCn1nc(C)c(NC(=O)/C=C/c2ccc(OC)c(COc3ccc(Br)cc3)c2)c1C | 1% |
| CCC(=O)c1ccc(OCC(=O)OCC(=O)N2CCc3ccccc3C2)cc1 | 3% |
| COc1ccccc1S(=O)(=O)c1c(C)cc(C)[nH]c1=O | 1% |

| SMILES | inhibition of aptamer binding |
| --- | --- |
| CN(CCc1ccccn1)S(=O)(=O)c1ccc2c3c(cccc13)C(=O)N2 | 0% |
| NC(=O)c1ccsc1NC(=O)COC(=O)Cc1n[nH]c(=O)c2ccccc12 | 2% |
| COc1ccc(Cl)cc1NC(=O)CCS(=O)(=O)c1ccc(Br)cc1 | 89% (active) |
| O=C(NCCCN1CCCCCC1)c1ccc(N2CCCC2=O)cc1 | 43% (active) |
| CCCCc1nc2ccccc2c(=O)n1NC(=O)c1c(O)c2cccc3c2n(c1=O)CC3 | 0% |
| Nc1cc(N2CCCCCC2)c2nonc2c1[N+](=O)[O-] | 0% |
| O=C(NCCCN1CCCCC1)c1ccc2c(c1)NC(=O)C(N1CCOCC1)S2 (centres undefined) | 3% |
| COc1cc(C(=O)Nn2c(CC(C)C)nc3ccccc3c2=O)cc(OC)c1OC | 0% |
| Nc1ccc2nc3c(=O)[nH]c(=S)[nH]c3nc2c1 | 70% (active) |
| CSc1ccc(/C=C2\NC(=O)NC2=O)cc1 | 46% (active) |
| CCSc1nc(O)c(C(c2cccc(OC)c2)c2c(O)nc(SCC)[nH]c2=O)c(=O)[nH]1 | 9% |
| O=C(COc1ccccc1)NCCc1nc2ccccc2[nH]1 | 59% (active) |
| O=C(c1noc2c1CCCC2)N1CCc2ccccc2C1 | 0% |
| O=c1c([N+](=O)[O-])cccn1Cc1ccc(F)cc1Cl | 0% |
| Cc1ccc(S(=O)(=O)C2(S(=O)(=O)c3ccc(C)cc3)CCCC2)cc1 | 0% |
| O=C(CNC(=O)COc1ccccc1)NCCc1ccccn1 | 0% |
| S=C(NNC(=S)NC1CC2CCC1C2)NC1CC2C=CC1C2 (centres undefined) | 0% |
| O=C(ON=C1CCN(S(=O)(=O)c2ccccc2)CC1)c1ccc(Cl)cc1 | 1% |
| Cc1ccc(Sc2cc(C(=O)c3ccccc3C(=O)O)ccc2[N+](=O)[O-])cc1 | 0% |
| CN(Cc1ccccc1)C(=O)c1cccc(C(=O)N(C)Cc2ccccc2)c1 | 49% (active) |
| CCc1ccc2oc(=O)cc(CN3CCCCC3C)c2c1 (centres undefined) | 0% |
| COCCn1c(SCC(=O)c2[nH]c(C)c(C(C)=O)c2C)nc2ccccc2c1=O | 0% |
| Cc1ccc(C(CNC(=O)Nc2cccc(C)c2)N2CCN(C)CC2)cc1 (centres undefined) | 53% (active) |
| Cc1ccc(OCc2cc(C(=O)N(C)CCn3ccnc3C)no2)cc1C | 4% |

| SMILES | inhibition of aptamer binding |
| --- | --- |
| Cc1ccc2[nH]c(=O)c(-c3nc4c(C)cccn4c3NCc3ccco3)cc2c1 | 0% |
| CC(C)CN(C(=O)COC(=O)c1ccc2ccccc2c1)c1c(N)n(Cc2ccccc2)c(=O)[nH]c1=O | 0% |
| CN(Cc1ccccc1)C(=O)c1ccc(COc2ccccc2)cc1 | 0% |
| CCC(C)(C(=O)Nc1ccccc1C)N(C(=O)CNC(C)=O)c1ccc(C)cc1 (centres undefined) | 1% |
| Cc1cc(C(=O)NC2CCN(Cc3ccccc3)CC2)n[nH]1 | 50% (active) |
| OCCC1CN(Cc2ccc(Oc3ncccn3)cc2)CCN1CCc1ccccc1 (centres undefined) | 0% |
| Cc1ccccc1CSc1nnc(-c2ccccc2)c(=O)[nH]1 | 3% |
| O=C(CSc1ccccc1)Nc1cccc(S(=O)(=O)N2CCOCC2)c1 | 2% |
| Cc1ccc(-c2cc(=O)[nH]c(NCc3ccccc3)n2)cc1 | 2% |
| CC(Sc1nncn1C)C(=O)Nc1cc(C(F)(F)F)ccc1N1CCOCC1 (centres undefined) | 0% |
| C/C(=N\N=C(N)N)c1ccc(Cl)cc1 | 0% |
| CS(=O)(=O)N1CCN(c2ccc(C(=O)NC3C4CC5CC(C4)CC3C5)cc2[N+](=O)[O-])CC1 (centres undefined) | 0% |
| CC(C)(C)NC(=O)/C(=C/c1cccnc1)NC(=O)c1ccco1 | 4% |
| CCOc1ccc(C(=O)NCCCN2CCCC2=O)cc1 | 2% |
| C/C(=N\NC(=S)NCc1ccccc1)C1CCCCC1 | 1% |
| O=C(NC1CC1)C1=C[C@H](c2coc3ccccc3c2=O)C[C@H](OCCCCO)O1 | 2% |
| COc1ccc(C2CC(c3ccc([N+](=O)[O-])cc3)=NN2C(C)=O)cc1 (centres undefined) | 0% |
| Cc1ccc(CN2C(=O)N/C(=C/c3cc(C)n(-c4ccccn4)c3C)C2=O)cc1 | 1% |
| Cn1c(N2CCOCC2)c(C=O)c2ccccc21 | 0% |
| CCOC(=O)c1ccc(NC(=O)c2c(NCc3ccccc3)[nH]c(=O)[nH]c2=O)cc1 | 5% |
| O=C(C1CCC1)N1CCN(S(=O)(=O)c2ccc([N+](=O)[O-])cc2)CC1 | 1% |
| CC(C)c1ccc(Nc2nnc(SCC(=O)c3nnc(-c4ccccc4)o3)s2)cc1 | 0% |
